Records with an inconclusive call do not appear. Entries that show only a call come without a potency. Active and inactive are the calls of the source. Calls come from the whole dose curve; as a rule, active = well fitted curve in the direction sought with a large enough effect; inconclusive = small, poorly fitted or top-dose-only effect, or another doubt; inactive = no such curve, though single readings can be large; an effect the other way counts as inactive or inconclusive.
What was measured:
[1] = target: Glutaminase kidney isoform, mitochondrial (Homo sapiens) (UniProt O94925); assay: qHTS for Inhibitors of Glutaminase (GLS): LOPAC Validation (AID 624146); settings: glutaminase enzyme activity inhibition; series mostly up to 46.1 µM;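 note: glutamate product detected by oxidase and peroxidase coupled Amplex red fluorescence gain; nearly all actives have a fitted effect of over 60% in size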
Method in brief: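 Read-out is an Amplex red fluorescence increase coupled through glutamate oxidase and HRP, measured before and after 30 min room-temperature incubation. hKGA is in 45 mM KH2PO4 (pH 8.2) with 0.02% Tween-20; glutamine added as 1mM solution.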

[2] = qHTS of Trypanosoma Brucei Inhibitors: LOPAC Validation (AID 624147); settings: purified enzyme assay, luminescence, 45 min; series mostly up to 57.5 µM
Method in brief: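 TbPYK + substrate in 50 mM TEA pH 7.2, 100 mM KCl, 10 mM MgCl2, 0.05% BSA, 0.01% Tween-20; cpd pinned; ADP 130 uM final; 45 min RT; Kinase-Glo Plus 10 min; luminescence endpoint.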

Sequence of Glutaminase kidney isoform, mitochondrial (Homo sapiens) (O94925 whole entry, looked up, canonical isoform): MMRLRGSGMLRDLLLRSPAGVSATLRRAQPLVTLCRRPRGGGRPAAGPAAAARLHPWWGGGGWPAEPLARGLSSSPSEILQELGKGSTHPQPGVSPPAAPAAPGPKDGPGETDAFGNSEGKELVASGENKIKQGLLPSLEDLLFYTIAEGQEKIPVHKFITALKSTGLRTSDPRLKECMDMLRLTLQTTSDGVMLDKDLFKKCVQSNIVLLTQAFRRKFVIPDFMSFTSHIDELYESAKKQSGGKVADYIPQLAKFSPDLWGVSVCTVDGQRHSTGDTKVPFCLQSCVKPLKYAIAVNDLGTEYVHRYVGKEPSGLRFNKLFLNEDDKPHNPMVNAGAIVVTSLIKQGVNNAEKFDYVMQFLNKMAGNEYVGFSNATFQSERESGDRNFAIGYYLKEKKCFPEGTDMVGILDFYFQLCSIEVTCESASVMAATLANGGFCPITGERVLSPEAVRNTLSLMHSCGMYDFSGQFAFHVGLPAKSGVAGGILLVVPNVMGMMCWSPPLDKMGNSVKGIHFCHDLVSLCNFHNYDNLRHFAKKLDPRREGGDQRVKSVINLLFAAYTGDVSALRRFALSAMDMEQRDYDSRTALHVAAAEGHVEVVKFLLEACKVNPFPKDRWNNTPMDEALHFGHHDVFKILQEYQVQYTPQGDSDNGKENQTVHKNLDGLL

| SMILES | Potency [1] | Potency [2] |
| --- | --- | --- |
| O=[N+]([O-])c1ccc(CSc2ncnc3c2ncn3[C@@H]2O[C@H](CO)[C@@H](O)[C@H]2O)cc1 | inactive | inactive |
| CCCN(CC1CC1)c1nc(C)nc(Nc2c(Cl)cc(Cl)cc2Cl)c1Cl | inactive | inactive |
| C#C[C@]1(O)CC[C@H]2[C@@H]3CCC4=Cc5oncc5CC4(C)[C@H]3CCC21C (some centres not stated) | inactive | inactive |
| Clc1ccc(N2CCN(Cc3c[nH]c4ncccc34)CC2)cc1 | inactive | inactive |
| OC[C@H]1O[C@@H](n2cnc3c(NC4CCCC4)ncnc32)[C@H](O)[C@@H]1O | inactive | inactive |
| O=[N+]([O-])c1ccc2c(c1)S(=O)(=O)C=C2 | inactive | inactive |
| CC(C)CC(NP(=O)(O)O[C@@H]1O[C@@H](C)[C@H](O)[C@@H](O)[C@H]1O)C(=O)NC(Cc1c[nH]c2ccccc12)C(=O)O (some centres not stated) | inactive | inactive |
| CNc1ncnc2c1ncn2[C@@H]1O[C@H](CO)[C@@H](O)[C@H]1O | inactive | inactive |
| CCOC(=O)C1=C(C)NC(C)=C(C(=O)OCC)C1c1c(F)c(F)c(F)c(F)c1F | inactive | inactive |
| O=P(O)(O)C(Cl)(Cl)P(=O)(O)O | inactive | inactive |
| Nc1nc(Cl)nc2c1ncn2[C@@H]1O[C@H](COP(=O)(O)OP(=O)(O)OP(=O)(O)O)[C@@H](O)[C@H]1O | inactive | inactive |
| CN(C)c1nc(N)c(C(=O)N=C(N)N)nc1Cl | inactive | inactive |
| NC[C@@H]1O[C@H](C23CC4CC(CC(C4)C2)C3)Cc2c1ccc(O)c2O | inactive | inactive |
| CN1C2CC(OC(=O)[C@H](CO)c3ccccc3)CC1C1OC12 (some centres not stated) | inactive | inactive |
| CN1C2CCC1CC(OC(=O)C(O)c1ccccc1)C2 (configuration not stated) | inactive | inactive |
| Clc1ccc(N2CCN(Cc3cc4ccccn4n3)CC2)cc1 | inactive | inactive |

Reference: PubChem BioAssay (NCATS)
